Test results as given in PubChem BioAssay AID651965 (National Center for Advancing Translational Sciences (NCATS), 2013).
The whole screen tested about 340,000 compounds, of which about 6,400 (1.9%) were called active. Roughly 4% stayed inconclusive and do not appear here. Calls come from the whole dose curve; as a rule, active = well fitted falling curve with a large enough effect; inconclusive = small, poorly fitted or top-dose-only effect; inactive = no such curve, though single readings can be large or run the other way. The full list was thinned out, with actives kept by preference.

target: ATP-dependent Clp protease proteolytic subunit (Bacillus subtilis (strain 168)) (UniProt P80244); experiment: qHTS Assay for Activators of ClpP; note: the source files actives as falling curves though it sought activators and does not explain the sign; nearly all actives have a fitted effect of over 65% in size; conditions: purified B. subtilis ClpP, FRET peptide cleavage, 20 min; series mostly up to 57.5 µM; activity change, negative = active: at the top concentration
Sequence (P80244 whole entry, looked up): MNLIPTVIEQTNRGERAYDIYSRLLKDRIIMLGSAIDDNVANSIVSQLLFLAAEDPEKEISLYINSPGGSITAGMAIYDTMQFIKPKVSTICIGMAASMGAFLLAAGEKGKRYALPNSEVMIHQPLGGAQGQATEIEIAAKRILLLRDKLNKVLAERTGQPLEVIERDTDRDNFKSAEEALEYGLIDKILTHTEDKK
From the text: The Clp protease proteolytic subunit (ClpP) is the core unit of the Clp complex belonging to the peptidase family S14 that hydrolyzes protein into small peptides in the presence of ATP and magnesium. It is ubiquitously expressed and is the major protease in bacteria. […] Unlike common antibiotics that simply interfere with the essential enzyme activity, ADEP binding activates the ClpP core in the absence of the regulatory Clp-ATPases leading to uncontrolled proteolysis and eventually cell death. Activators binding to the docking site on ClpP can also block formation of the ClpXP and ClpA/C-P holoenzyme complexes interfering with the normal biological functions of ClpP and thus have the potential to become new anti-microbials.
To identify activators of ClpP, a FRET based quenching reversal assay was developed using a purified B. subtilis ClpP and a decapeptide substrate (FRET-FV). The FRET-FV is tagged with a fluorescent molecule amino benzoic acid (donor) at the N-terminus and a nitrotyrosine quencher (acceptor) at the C-terminus. FRET-FV cleaves upon activation of ClpP with ADEP treatement and reverses the quenching effect of the nitrotyrosine causing an increase in fluorescence emission signal at 430nm. This assay was used to screen the Molecular Libraries Small Molecule Repository (MLSMR).
NIH Molecular Libraries Probe Production Centers Network [MLPCN]
NIH Chemical Genomics Center [NCGC]
Assay Submitter (PI): Michael Maurizi, National Cancer Institute
Two and a half microL/well of purified enzyme solution (final concentrations 10 microg/mL B. subtilis ClpP in 100 mM Tris/HCl pH8, 100 mM KCl, 0.05% low protease BSA, 2.5% glycerol, 0.01% Tween-20 buffer) was dispensed into 1536-well assay plates (Greiner, black solid, medium-binding plates) with Aurora Discovery BioRAPTR Flying Reagent Dispenser (FRD, Beckton-Dickenson). Compound solution (23 nL) was transferred to the assay plate using Kalypsys pin tool equipped with a 1536-pin tool. […] FRET signals at time 0 and after 20 min room temperature incubation were obtained using the PerkinElmer Envision plate reader with 320nm excitation and 430nm emission filters. Delta FRET value (Time 20 - Time 0) was calculated and normalized to the delta FRET value of positive control ADEP (5.8 microM final concentration) and negative control DMSO and no enzyme wells.

Compound | Potency | activity change, negative = active
CCOC(=O)c1c(-c2ccccc2)oc2ccc(OC(=O)N(C)C)cc12 | 3.16 µM (active) | –
O=C(NC1CCCCC1)N1Cc2cc(N3CCCCC3)ccc2-n2nncc2C1 | – | -3.37% (inactive)
CN(C)C(=O)Oc1ccc2c(c1)O/C(=C\c1ccccc1)C2=O | – | -10.7% (inactive)
ClCCN(CCCl)c1ccc(C=Nc2ccc(/C=C/c3ccnc4ccccc34)cc2)cc1 | – | -13.1% (inactive)
O=C(c1cc(S(=O)(=O)N2CCOCC2)ccc1F)N1CCC2(CC1)OCCO2 | – | 0.465% (inactive)
CC1C(=O)OC2CCN3CC=C(COC(=O)C(C)(O)C1(C)O)C23 (centres undefined) | – | 1.37% (inactive)
COC1C(O)C(C)OC(OC2CCC3(C=O)C(CCC4C3CCC3(C)C(C5=CC(=O)OC5)CCC43O)C2)C1O (centres undefined) | – | 0.46% (inactive)
CCn1cc(CN2CCCC(C(=O)c3cccc(C(F)(F)F)c3)C2)cn1 (centres undefined) | – | -2.07% (inactive)
COC(=O)C1=C(c2ccc(OCc3ccccc3)cc2)C[C@@H]2CC[C@H]1N2C(=O)NCc1ccc(Cl)cc1 | – | -5.51% (inactive)
O=C(c1ccccc1[N+](=O)[O-])N1CCC2(CC1)OCCO2 | – | 1.83% (inactive)
COc1ccc(-n2nnnc2C(c2cccc3ccccc23)N2CCC(n3c(=O)[nH]c4ccccc43)CC2)cc1 (centres undefined) | – | 0.35% (inactive)
COc1cc(Cn2c(N)c(C(=O)NCc3ccco3)c3nc4ccccc4nc32)cc(OC)c1OC | 28.2 µM (active) | –
CCOC(=O)c1cccc(C2=C(CNC(=O)c3ccncc3)[C@H]3CC[C@@H](C2)N3Cc2ccccc2)c1 | – | -2.63% (inactive)
COc1ccc(C2C=C(C)Oc3c2c(=O)oc2ccccc32)cc1OC (centres undefined) | – | -6.26% (inactive)
CC/C(=N\NC(=O)c1ccccc1O)c1c(O)n(Cc2ccccc2)c(=O)[nH]c1=O | – | -20.7% (inactive)
COc1cc([C@@H]2c3cc4c(cc3[C@H](OC(C)=O)[C@H]3COC(=O)[C@H]23)OCO4)cc(OC)c1OC | – | -0.0541% (inactive)
O=C(CCCn1c(=O)[nH]c2cc(Cl)ccc2c1=O)N1CCC2(CC1)OCCO2 | 28.2 µM (active) | –
O=C(NCC1=C(c2ccc3ccccc3c2)C[C@@H]2CC[C@H]1N2Cc1ccco1)c1cccs1 | – | -4.42% (inactive)
CSCCC(c1nnnn1C(C)(C)C)N1CCC(n2c(=O)[nH]c3ccccc32)CC1 (centres undefined) | – | -3.84% (inactive)
CC(=O)OC1C2(CC3N4C(=O)C5(CO)SSC4(CC31O)C(=O)N5C)OC(C)C(C)(C)C2=O (centres undefined) | – | -1.51% (inactive)
CCN1CCN(C(=O)Cc2coc3cc(C)cc(C)c23)CC1 | – | -1.96% (inactive)
S=C(NCCc1ccccc1)N1Cc2cc(N3CCOCC3)ccc2-n2nncc2C1 | – | -8.95% (inactive)

Compound | Potency | activity change, negative = active
COC(=O)COc1cc(C)cc2oc(=O)c3c(c12)CCCC3 | – | -15.8% (inactive)
COC(=O)C[C@H]1CC[C@H]2NC[C@@H](O)COC[C@@H]2O1 | – | -0.23% (inactive)
Cc1ncoc1C(=O)NCC1=C(c2cccc3ccccc23)C[C@@H]2CC[C@H]1N2Cc1ccco1 | – | 1.72% (inactive)
CCOC(=O)[C@]12Cc3ccccc3[C@H]1N(C1CCCCC1)C(=O)c1cc(OC)ccc12 | – | -3.18% (inactive)
CN1CCN(C(=S)SCC(=O)Nc2ccc(Cl)cc2C(=O)c2ccccc2)CC1 | – | -6.56% (inactive)
O=P(OC1=CCCCC1)(c1ccccc1)c1ccccc1 | – | -2.65% (inactive)
CC(=CCOc1ccc2ccc(=O)oc2c1)C1=CC(=O)C(C)(C)O1 | – | 4.52% (inactive)
c1ccc(N2Cc3ccccc3-n3nncc3C2)nc1 | – | 0.135% (inactive)
CCOC(=O)c1c(N)n(Cc2ccccc2)c2nc3ccccc3nc12 | 28.2 µM (active) | –
COc1ccc(NC(=O)N2Cc3ccccc3-n3nncc3C2)cc1 | – | -1.49% (inactive)
COc1ccc(-c2nc(CS(=O)CC(=O)N3CCC4(CC3)OCCO4)c(C)o2)cc1 (centres undefined) | 31.6 µM (active) | –
O=c1c2ccccc2[nH]c(=S)n1-c1cccc(Cl)c1 | – | -18.2% (inactive)
CCC(C)(O)C(=O)OC1C(=O)OC2CC3C(C)=CC(=O)C(O)C3(C)C3C4(O)OCC23C1C(C)C4O (centres undefined) | – | -2.2% (inactive)
CC(=O)NCC1=C(c2ccc3ccccc3c2)C[C@@H]2CC[C@H]1N2Cc1ccco1 | – | -3.56% (inactive)
Cc1ccc(-c2cc(C(=O)N3CCC4(CC3)OCCO4)no2)cc1 | – | -4.99% (inactive)
Cc1cccc(-n2c(C)nc3cc(C(=O)N4CCC5(CC4)OCCO5)ccc32)c1 | – | 0.319% (inactive)
Fc1ccc(C2N3CCCN23)cc1 (centres undefined) | 28.2 µM (active) | –
Cc1nc2nc(C)c(CCC(=O)N3CCC4(CC3)OCCO4)c(C)n2n1 | – | -4.83% (inactive)
Cc1cc(OCc2cc(C(=O)O)oc2C)c2c3c(c(=O)oc2c1)CCCC3 | 28.2 µM (active) | –
COc1cccc(C(c2nnnn2-c2ccc3c(c2)OCCO3)N2CCC3(CC2)C(=O)NCN3c2ccccc2)c1OC (centres undefined) | – | -2.09% (inactive)
O=C(O)/C=C/c1ccc2c(c1)OCO2 | – | 4.44% (inactive)
COc1ccc(NC(=O)N2CCC3(CC2)OCCO3)c(OC)c1 | – | 0.147% (inactive)

Compound | Potency | activity change, negative = active
COc1ccc(S(=O)(=O)NCc2ccc(C(=O)N3CCC4(CC3)OCCO4)cc2)cc1 | – | 0.386% (inactive)
CCOc1ccc(-c2cc(C)n3nc(C(=O)Nc4ccc(C)c(C)c4)cc3n2)cc1 | 3.55 µM (active) | –
CCOC(=O)c1c(N)n(CCN2CCOCC2)c2nc3ccccc3nc12 | 25.1 µM (active) | –
CCN(CC)CCOC(=O)c1cc2cc(COC)ccc2o1 | 28.2 µM (active) | –
O=C(c1cc2nc(-c3ccccc3)cc(-c3ccccc3)n2n1)N1CCC2(CC1)OCCO2 | 35.5 µM (active) | –
CN(C)C(=O)Oc1ccc(OCc2cccc[n+]2C)cc1 | – | 0.542% (inactive)
O=c1[nH]c2ccccc2n1C1CCN(C(c2ccccc2)c2nnnn2Cc2ccccc2)CC1 (centres undefined) | – | 1.83% (inactive)
CC(C(=O)Nc1ccc(Cl)cc1Cl)N1CC=C(c2ccccc2)CC1 (centres undefined) | 28.2 µM (active) | –
COC(=O)C1=C(c2ccccc2)C[C@@H]2CC[C@H]1N2C(=O)NCc1ccco1 | – | 0.913% (inactive)
CCOc1ccc(CNC(=O)c2cccc(Nc3nc4ccccc4n4nnnc34)c2)cc1OC | – | 1.78% (inactive)
COc1cc(C(=O)N2Cc3ccc(Br)cc3-n3nncc3C2)cc(OC)c1OC | – | -0.434% (inactive)
Cc1ccc(Cn2c(C)c3cnn(CC(=O)N4CCC5(CC4)OCCO5)c(=O)c3c2C)cc1 | – | -24.5% (inactive)
C[C@H]1CN([C@@H](C)CO)C(=O)CCCn2nncc2CO[C@H]1CN(C)C(=O)Oc1cccc2ccccc12 | – | 2.28% (inactive)
c1cc2c(cc1C1OCC3C(c4ccc5c(c4)OCO5)OCC13)OCO2 (centres undefined) | – | 0.351% (inactive)
O=c1[nH]c2ccccc2n1C1CCN(C(c2ccnc3ccccc23)c2nnnn2Cc2ccccc2)CC1 (centres undefined) | – | 1.32% (inactive)
O=C(Nc1ccc(Cl)cc1C(=O)c1ccccc1)c1cc(Cl)cc(Cl)c1 | – | 0.79% (inactive)
C[C@H]1CN([C@@H](C)CO)C(=O)CCCn2nncc2CO[C@H]1CN(C)C(=O)Oc1ccccc1 | – | 1.9% (inactive)
COC(=O)C1=C(c2ccc(OCc3ccccc3)cc2)C[C@@H]2CC[C@H]1N2C(=O)NCc1cccc(F)c1 | – | -7.83% (inactive)
O=C(c1cc(-c2ccncc2)nc2ccccc12)N1CCC2(CC1)OCCO2 | 28.2 µM (active) | –
CCOC(=O)[C@]12Cc3cc(OC)ccc3[C@H]1N(C(C)C)C(=O)c1ccccc12 | – | 1.13% (inactive)
